Results as given in PubChem BioAssay AID1159580 (chemical genetic matrix, 2015).
Among all 5,500 compounds or so, about 2,000 (36%) were called active. Roughly 18% stayed inconclusive and do not appear here. No stated cut-off is given here; in the data, active means normalized growth mostly below about 0.91 (no sharp cut-off); inconclusive means no clear call, values can overlap the other calls; inactive means mostly above about 0.92. This is one part of the list.

Test: chemical genetic growth profiling, strain panel (AID 1159580);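 further: tested at 20 µM; growth read once vehicle control cultures reached saturation at 30 °C; 1 = growth at the plate median or of vehicle wells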
Conditions: S. cerevisiae deletion strains, growth OD

Measured: normalized growth

CC(C)CCCC(C)N (configuration not stated)
inactive: locus YAL021C, strain ccr4, stronger effect = lower value 1.03 | locus YAL026C, strain drs2, stronger effect = lower value 1.02 | locus YAL030W, strain snc1, stronger effect = lower value 1.02 | locus YBL061C, strain skt5, stronger effect = lower value 1.02 | locus YBR009C, strain hhf1, stronger effect = lower value 1.02 | locus YBR023C, strain chs3, stronger effect = lower value 1.03 | locus YBR171W, strain sec66, stronger effect = lower value 1.05 | locus YBR231C, strain swc5, stronger effect = lower value 1.02 | locus YBR279W, strain paf1, stronger effect = lower value 1.02 | locus YCL011C, strain gbp2, stronger effect = lower value 1.04 | locus YCL016C, strain dcc1, stronger effect = lower value 1.02 | locus YCL061C, strain MRC1, stronger effect = lower value 1.01 | locus YCL069W, strain vba3, stronger effect = lower value 1.03 | locus YCR088W, strain abp1, stronger effect = lower value 1.03 | locus YDL005C, strain med2, stronger effect = lower value 1.04 | locus YDL040C, strain nat1, stronger effect = lower value 1.02 | locus YDR001C, strain nth1, stronger effect = lower value 1.02 | locus YDR069C, strain doa4, stronger effect = lower value 1.04 | locus YDR137W, strain rgp1, stronger effect = lower value 0.99 | locus YDR159W, strain sac3, stronger effect = lower value 0.97 | locus YDR195W, strain ref2 1.03 | locus YDR297W, strain sur2, stronger effect = lower value 1.02 | locus YDR334W, strain swr1, stronger effect = lower value 1.03 | locus YDR335W, strain msn5, stronger effect = lower value 1.04 | locus YDR392W, strain spt3, stronger effect = lower value 0.963 | locus YEL003W, strain gim4, stronger effect = lower value 1.02 | locus YEL037C, strain rad23, stronger effect = lower value 1.04 | locus YEL061C, strain CIN8 (second series), stronger effect = lower value 1.01 | locus YER015W, strain faa2, stronger effect = lower value 1.02 | locus YER016W, strain bim1, stronger effect = lower value 1.05 | locus YER111C, strain swi4, stronger effect = lower value 1.04 | locus YER155C, strain BEM2 (second series), stronger effect = lower value 1.03 | locus YFR010W, strain ubp6, stronger effect = lower value 1.01 | locus YGL167C, strain pmr1, stronger effect = lower value 1.03 | locus YGL173C, strain kem1, stronger effect = lower value 1.01 | locus YGL227W, strain vid30, stronger effect = lower value 1.04 | locus YGL240W, strain doc1, stronger effect = lower value 0.983 | locus YGL253W, strain hxk2, stronger effect = lower value 1.04 | locus YHR013C, strain ard1, stronger effect = lower value 1.03 | locus YHR027C, strain rpn1, stronger effect = lower value 1.02 | locus YHR142W, strain chs7, stronger effect = lower value 1.05 | locus YJL092W, strain hpr5, stronger effect = lower value 1.02 | locus YJL095W, strain BCK1 (second series), stronger effect = lower value 1.03 | locus YJL115W, strain asf1, stronger effect = lower value 1.03 | locus YJL129C, strain trk1, stronger effect = lower value 1.04 | locus YJL154C, strain vps35, stronger effect = lower value 1.03 | locus YJL164C, strain tpk1, stronger effect = lower value 1.03 | locus YJL166W, strain qcr8, stronger effect = lower value 1.02 | locus YJL187C, strain SWE1, stronger effect = lower value 1.02 | locus YKL160W, strain elf1, stronger effect = lower value 1.03 | locus YKR026C, strain gcn3, stronger effect = lower value 1.02 | locus YKR091W, strain srl3, stronger effect = lower value 1.01 | locus YLL001W, strain dnm1, stronger effect = lower value 1 | locus YLL026W, stronger effect = lower value 1.01 | locus YLL041C, strain sdh2, stronger effect = lower value 1.03 | locus YLR027C, strain aat2, stronger effect = lower value 1.03 | locus YLR221C, strain rsa3, stronger effect = lower value 1.01 | locus YLR258W, strain gsy2, stronger effect = lower value 1.01 | locus YLR262C, strain YPT6 (second series), stronger effect = lower value 0.999 | locus YLR320W, strain mms22, stronger effect = lower value 0.977 | locus YLR342W, strain FKS1, stronger effect = lower value 1.03 | locus YLR357W, strain rsc2, stronger effect = lower value 1.06 | locus YLR370C, strain arc18, stronger effect = lower value 1.03 | locus YLR384C, strain iki3, stronger effect = lower value 1.03 | locus YML120C, strain ndi1, stronger effect = lower value 1.02 | locus YMR058W, strain fet3, stronger effect = lower value 1.01 | locus YMR125W, strain sto1, stronger effect = lower value 1.04 | locus YMR129W, stronger effect = lower value 1.02 | locus YMR205C, strain PFK2, stronger effect = lower value 1.01 | locus YMR231W, strain pep5, stronger effect = lower value 1.03 | locus YNL071W, strain lat1, stronger effect = lower value 1.03 | locus YNL209W, strain ssb2, stronger effect = lower value 1.03 | locus YNL248C, strain rpa49, stronger effect = lower value 1.07 | locus YNL322C, strain KRE1 (second series), stronger effect = lower value 1.04 | locus YNR049C, strain mso1, stronger effect = lower value 1.03 | locus YOR001W, strain rrp6, stronger effect = lower value 1.02 | locus YOR070C, strain gyp1, stronger effect = lower value 1.02 | locus YOR080W, strain dia2, stronger effect = lower value 1.03 | locus YOR083W, strain WHI5, stronger effect = lower value 0.968 | locus YOR106W, strain vam3, stronger effect = lower value 1.04 | locus YOR265W, strain rbl2, stronger effect = lower value 1.02 | locus YOR270C, strain vph1, stronger effect = lower value 1.14 | locus YOR290C, strain snf2, stronger effect = lower value 1.03 | locus YPL051W, strain arl3, stronger effect = lower value 1.02 | locus YPL078C, strain atp4, stronger effect = lower value 1.04 | locus YPL106C, strain sse1, stronger effect = lower value 1.05 | locus YPL240C, strain hsp82, stronger effect = lower value 1.03
